Our source for the Potency and activity change values is PubChem BioAssay (Tox21).

Unmarked numbers belong to inactive results. Where a call stands in place of a potency, no number is given. The source made the active and inactive calls. Calls follow the shape of the full dose curve.
Potency is read from the fitted curve at half-maximal effect.

Sequence of Gonadotropin-releasing hormone receptor (Homo sapiens) (P30968 whole entry, looked up): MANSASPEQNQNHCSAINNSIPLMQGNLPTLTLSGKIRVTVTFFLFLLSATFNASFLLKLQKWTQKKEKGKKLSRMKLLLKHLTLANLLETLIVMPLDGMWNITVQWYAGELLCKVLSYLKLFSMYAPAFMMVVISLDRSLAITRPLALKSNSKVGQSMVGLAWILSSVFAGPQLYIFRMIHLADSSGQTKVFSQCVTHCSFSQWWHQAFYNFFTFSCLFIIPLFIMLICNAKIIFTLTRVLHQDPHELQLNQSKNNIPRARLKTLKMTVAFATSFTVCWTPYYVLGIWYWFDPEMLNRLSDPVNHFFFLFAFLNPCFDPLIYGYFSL

The test deals with Gonadotropin-releasing hormone receptor (Homo sapiens) (UniProt P30968). The test is described as follows: Human gonadotropin-releasing hormone receptor (GnRHR) small molecule agonists, calcium flux assay in GnRHR-HEK293 cells (AID 1920063). Also: nearly all actives have a fitted effect of over 35% in size. Particulars: calcium flux fluorescence, agonist mode; series mostly up to 57.6 µM. From the text:
National Center for Advancing Translational Sciences [NCATS]
Division of Preclinical Innovation [DPI]
U.S. Environmental Protection Agency [EPA]
National Institutes of Environmental Health Sciences [NIEHS]
National Toxicology Program [NTP]
U.S. Food and Drug Administration [FDA]
Gonadotropin-releasing hormone receptor (GnRHR) is a G-protein-coupled receptor (GPCR) and acts (through phospholipase C) to increase intracellular inositol trisphosphate and then release intracellular calcium stores. Cell-based GnRHR-Hek293 calcium influx assay is using HEK293 cells that have been genetically engineered to express the human GnRHR, which activity can be measured by calcium signaling. A compound/drug can activate (agonist) GnRHR that can be monitored by levels of intracellular calcium.
GnRHR-HEK293 cells developed by Codex Corp contain human GnRHR reporter gene, which was stably integrated into HEK 293 cells. The compound activation can be detected by fluorescence intensity via calcium flux assay. This cell line has been used to screen the Tox21 10K compound library to identify GnRHR agonists.
GnRHR-Hek293 cells were dispensed at 1500cells/4uL/well in 1536-well black wall/clear bottom plates using a multidrop dispenser. After the assay plates were incubated at a 37 C/5% CO2 incubator for 18 hours, 4 uL of Calcium Dye Solution was added to each well. The plates were incubated at 37 C for 1 hour. For agonist mode, 23 nL of compounds dissolved in DMSO, positive controls or DMSO only was transferred to the assay plate by a pin tool station. The fluorescence intensity in the plates was measured using FDSS 7000EX kinetic plate reader with a filter set of Ex/Em=480/540 for 3 min at 1 sec intervals. Each test compound was measured at 15 concentrations and in triplicates.
(In general: Calcium assays in cells follow changes in intracellular calcium, usually with a dye or a luminescent sensor.)
As for `OC(CCN1CCCCC1)(c1ccccc1)C1CC2C=CC1C2` (stereo not given), the Potency result is “inactive”. Same read-out and setting: for `O=c1oc2cc(O)ccc2c2oc3cc(O)ccc3c12` the value was “inactive”; for `CO[C@@]12[C@H](COC(N)=O)C3=C(C(=O)C(C)=C(N)C3=O)N1C[C@@H]1N[C@@H]12`, “inactive”. On the same count and under the same terms, the result for `CCN(CC)c1ccc2c(c1)Oc1cc(N(CC)CC)ccc1C21OC(=O)c2ccccc21` reads 19 µM (active).

For the molecule `NC(N)=NCCC[C@H](N)C(=O)O`, the activity change is 0.97% [at 5.22 µM, active compounds read high]. Take `CC(=O)O[C@@]12CO[C@@H]1C[C@H](O)[C@@]1(C)C(=O)[C@H](O)C3=C(C)[C@@H](OC(=O)[C@H](O)[C@@H](NC(=O)OC(C)(C)C)c4ccccc4)C[C@@](O)([C@@H](OC(=O)c4ccccc4)[C@H]21)C3(C)C`: the Potency entry was “inactive”. The same measure, in the same setting: for `CCCCC(CC)COC(=O)CCCCC(=O)OCc1ccccc1` (stereo not given) the value was “inactive”. As to `CCOC(=O)C(C)Oc1ccc(Oc2nc3ccc(Cl)cc3o2)cc1` (stereo not given), the Potency entry is “inactive”. Turning to `CCCCc1oc2ccc(NS(C)(=O)=O)cc2c1C(=O)c1ccc(OCCCN(CCCC)CCCC)cc1`, the Potency entry is “inactive”. Still for that read-out and setting: for `NC(N)=NN=C(/C=C/c1ccc([N+](=O)[O-])o1)/C=C/c1ccc([N+](=O)[O-])o1` the value was “inactive”; for `CCCC(=O)OCCC(C)CCC=C(C)C` (stereo not given), “inactive”. Still for that read-out and setting: for `O=C(Nc1ccc2c(c1)Cc1ccccc1-2)C(F)(F)F` the value was “inactive”; for `CC(=O)c1ccccc1[N+](=O)[O-]`, “inactive”; for `C/C(=C(/OCCOc1ccc(Cl)cc1)c1ccc(Cl)cc1Cl)n1ccnc1`, “inactive”. On to `COc1nc(N)nc2c1ncn2[C@@H]1O[C@H](CO)[C@@H](O)[C@@H]1O`, for which the Potency result was “inactive”. Still for that read-out and setting: the result for `CC(=O)OCC(=O)[C@@]1(O)CC[C@H]2[C@@H]3CCC4=CC(=O)CC[C@]4(C)[C@H]3C(=O)C[C@@]21C` reads “inactive”; that for `CC(C)COC(=O)CCCCC(=O)OCC(C)C`, “inactive”. The same measure, in the same setting: the result for `CC(=O)NCCCS(=O)(=O)O` reads 15 µM (active); that for `CN(C)[C@@H]1C(=O)C(C(N)=O)=C(O)[C@@]2(O)C(=O)C3=C(O)c4c(O)ccc(Cl)c4[C@@H](O)[C@H]3C[C@@H]12`, “inactive”. Same read-out and setting: for `CCCCCCCCCCC=O` the value was “inactive”. Take `[Ca+2]`: the Potency result was “inactive”.

For the molecule `O=C(Nc1cccc(Cl)c1)OCC#CCCl`, the Potency entry was “inactive”. On the same count and under the same terms, for `O=c1[nH]c(=O)n([C@H]2C[C@H](O)[C@@H](CO)O2)cc1C(F)(F)F` the value was “inactive”. Same read-out and setting: for `Oc1ccc(C2(c3ccc(O)c(C4CCCCC4)c3)CCCCC2)cc1C1CCCCC1` the value was “inactive”; for `O=C(O)CO`, “inactive”; for `ClC(Cl)(Cl)c1ccc(C(Cl)(Cl)Cl)cc1`, “inactive”. Take `CCCCCCC1CCC(=O)O1` (stereo not given): the Potency entry was “inactive”. Still for that read-out and setting: the result for `CC(C)NCC(O)COc1ccc(CCOCC2CC2)cc1` (stereo not given) reads “inactive”; that for `C=CC(=O)N1CCOCC1`, “inactive”; that for `O=C(O)[C@@H]1CSCN1`, “inactive”.

For the molecule `C[C@@H](O)C(=O)O`, the Potency result is “inactive”. As to `CC(=O)CCc1ccc(OC(C)=O)cc1`, the Potency entry is “inactive”. Same read-out and setting: the result for `CCCC/C=C/CCCCO` reads “inactive”; that for `Nc1ccn(C2CO[C@H](CO)O2)c(=O)n1` (stereo not given in full), 4.25 µM (active).

As to `C=C[Si]1(C)O[Si](C)(C=C)O[Si](C)(C=C)O[Si](C)(C=C)O1` (stereo not given), the Potency entry was “inactive”. The same measure, in the same setting: for `Cc1nc2sccn2c(=O)c1CCN1CCC(=C(c2ccc(F)cc2)c2ccc(F)cc2)CC1` the value was “inactive”; for `CCCc1ccc(OC)cc1`, “inactive”. For `CCCCCOC(=O)Nc1nc(=O)n([C@@H]2O[C@H](C)[C@@H](O)[C@H]2O)cc1F`, the Potency entry is “inactive”. Same read-out and setting: the result for `O=C(c1ccccc1)c1cc(Cl)ccc1O` reads “inactive”.

As for `O=C(OCC(COC(=O)c1cccnc1)(COC(=O)c1cccnc1)COC(=O)c1cccnc1)c1cccnc1`, the Potency entry is “inactive”.
